TDP1 cell noCPT – qHTS for Inhibitors of human tyrosyl-DNA phosphodiesterase 1 (TDP1): qHTS in cells in absence of CPT. DT40 Tdp1-/- hTDP1 cells, no CPT, ATP luminescence, 48 h. Potency, µM (series often up to 46.2 µM), inactives show top-dose activity change, negative = growth inhibition, usual class: inhibitors. actives 15% (n = 420,000). AID 686978, 2013; note: potency is the fitted concentration of half-maximal effect; % is set by controls: 0 for no effect and ±100 for the full control effect; nearly all actives have a fitted effect of over 55% in size
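A cellular qHTS used chicken DT40 cells lacking endogenous Tdp1 but carrying stably transfected human TDP1. Compounds were applied without camptothecin, and cell growth kinetics were judged by ATP-dependent luminescence after ≥48 hr.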
TDP1 block – TDP1 (human) enzyme inhibition | Potency, µM (series often up to 130 µM), without a hit: top-dose activity change, negative = inhibition, usual class: inhibitors | actives 0.28% (n = 350,000) | recombinant TDP1, AlphaScreen DNA substrate cleavage | AID 485290 | Q9NUW8; note: potency is the fitted concentration of half-maximal effect; % is set by controls: 0 for no effect and ±100 for the full control effect; nearly all actives have a fitted effect of over 40% in size
Target sequence (Q9NUW8 whole entry, looked up): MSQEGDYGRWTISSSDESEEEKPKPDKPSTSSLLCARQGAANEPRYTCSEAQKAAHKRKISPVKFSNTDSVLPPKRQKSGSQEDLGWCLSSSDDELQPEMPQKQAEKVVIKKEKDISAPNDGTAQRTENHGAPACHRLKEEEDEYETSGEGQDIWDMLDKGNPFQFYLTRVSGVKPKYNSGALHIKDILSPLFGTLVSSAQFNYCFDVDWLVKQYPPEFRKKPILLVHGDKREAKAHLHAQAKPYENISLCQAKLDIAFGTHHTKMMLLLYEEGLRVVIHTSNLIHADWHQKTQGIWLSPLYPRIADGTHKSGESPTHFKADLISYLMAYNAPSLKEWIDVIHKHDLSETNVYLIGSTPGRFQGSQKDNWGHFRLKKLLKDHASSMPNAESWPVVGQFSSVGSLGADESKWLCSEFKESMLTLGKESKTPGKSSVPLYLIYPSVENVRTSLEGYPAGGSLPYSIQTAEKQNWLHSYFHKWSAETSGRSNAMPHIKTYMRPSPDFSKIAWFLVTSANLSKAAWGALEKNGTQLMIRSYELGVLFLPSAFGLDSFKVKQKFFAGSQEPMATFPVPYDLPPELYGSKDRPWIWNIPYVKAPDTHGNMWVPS
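Recombinant human Tdp1 (E. coli-expressed, 1 nM final) preincubated with compounds 15 min at room temperature, then 5'-biotin/3'-phosphotyrosine-FITC DNA substrate (15 nM final) added for 5 min. AlphaScreen beads (10 ug/ml final) added 10 min; cleavage lowers signal.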
TDP1 cell CPT – DT40-hTDP1 cell growth loss with CPT. chicken DT40 Tdp1-/-;hTDP1 cells + 20 nM CPT, ATP luminescence, 48 h. Potency, µM (highest dose often 46.2 µM), for the others: at the highest dose activity change, negative = growth inhibition, hits mostly inhibitors. actives 12% (n = 420,000). AID 686979; note: potency is the fitted concentration of half-maximal effect; % is set by controls: 0 for no effect and ±100 for the full control effect; nearly all actives have a fitted effect of over 55% in size
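Chicken DT40 Tdp1-/- cells stably complemented with human TDP1 were seeded at 400 cells/well in medium containing 20 nM camptothecin, exposed to pin-transferred compounds, and grown at 37 °C for at least 48 hr. Viability was read as ATP luminescence.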
IL1B secr inh – blocks inflammasome-driven IL-1 beta release. THP-1 LPS/ATP IL-1B secretion, AlphaLISA, 16 h; hits give low values. activity change, % at 57.5 µM. actives 4.7% (n = 360,000). AID 743279; in the data active = activity change below about -50%; inconclusive = mostly about -30% to -49%; note: % is set by controls: 0 for no effect and ±100 for the full control effect
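THP-1 cells pretreated 1 hr with compounds (up to 57.5 uM final), then stimulated with LPS (250 ng/mL final) plus ATP (1.25 mM final); secreted IL-1B measured by AlphaLISA after 16 hr, decreased signal indicating inhibition.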
TGFb SMAD3 inh – inhibitors of TGF-b signaling. HepG2 CAGA-GFP TGF-b/SMAD3 reporter, GFP fluorescence, 18 h; TGF-beta stimulated, 500 pg/mL final. Potency, µM (titrated, usually from 46.1 µM), without a hit: top-dose activity, negative = inhibition, hits mostly inhibitors. actives 1.2% (n = 410,000). AID 588855; note: potency is the fitted concentration of half-maximal effect; % is set by controls: 0 for no effect and ±100 for the full control effect; nearly all actives have a fitted effect of over 65% in size
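Inhibition was scored as loss of TGF-beta-induced (500 pg/mL final, 18 hours, 37 degrees C) GFP in HEPG2 cells carrying a CAGA-GFP reporter, in DMEM with 1% FBS. Well GFP was summed per cell; Activity was normalised to unstimulated and stimulated DMSO wells, then concentration-response fitting.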
HepG2 viability – HepG2 cytotoxicity, counter-screen for TGF-b inhibitors; Potency, µM (doses to about 46.1 µM), inactives show at the top dose activity change, negative = cytotoxicity, actives largely listed as cytotoxic; AID 588856; HepG2 CAGA-GFP viability, ATP luminescence, 18 h; actives 0.76% (n = 410,000); note: potency is the fitted concentration of half-maximal effect
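CellTiter-Glo luminescence gave cytotoxicity after 18 hours at 37 degrees C. The cells were HepG2 CAGA-GFP in 1% FBS DMEM, stimulated with 500 pg/mL TGF-beta after compound addition. %Activity was normalised to no-cell wells (complete cell-killing) and DMSO (no toxicity), and curves were fitted and classified.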
Numbers without * were called inactive; ! = not active in a repeat; [ ] = dose if it differs, or a comment. Only some compounds are listed: those with a hit (about 18% of all), similar ones and a draw of the others. Unless noted, calls come from the whole dose curve; as a rule, active = well fitted curve in the direction sought with a large enough effect; inconclusive = small, poorly fitted or top-dose-only effect, or another doubt; inactive = no such curve, though single readings can be large; an effect the other way counts as inactive or inconclusive.

What do the screens show for `Cc1cc(C)c2ccc(/C=N/O)nc2c1O`?
TDP1 cell noCPT: -28.6%; TDP1 cell CPT: -20.6%; IL1B secr inh: 8.9; TGFb SMAD3 inh: 17.8µM*; HepG2 viability: -101.4%

What do the screens show for `Cn1c2ccccc2c(=O)c2ccc(Cl)cc21`?
TDP1 cell noCPT: -29.4%; TDP1 cell CPT: -3.5%; IL1B secr inh: -25.1; TGFb SMAD3 inh: -28.5%; HepG2 viability: -30.6%

What do the screens show for `Cc1nn(Cc2ccc(F)cc2)c2sc(C(=O)Nc3ccc(N4CCOCC4)cc3N3CCOCC3)cc12`?
TDP1 cell noCPT: 7.31µM*; TDP1 block: 9.6%; TDP1 cell CPT: 8.2µM*; IL1B secr inh: -25.5; TGFb SMAD3 inh: -6.5%; HepG2 viability: -29.4%

What do the screens show for `Cc1ccc(-c2nc(-c3ccccn3)no2)cc1`?
TDP1 cell noCPT: 8.2µM*; TDP1 block: 4.0%; TDP1 cell CPT: 7.31µM*; IL1B secr inh: 0.0; TGFb SMAD3 inh: -0.8%; HepG2 viability: 12.6µM*

How did COCCn1c(=O)[nH]c2cc(C(=O)N3CCN(c4cccc(C)c4C)CC3)ccc2c1=O do in these assays?
TDP1 cell noCPT: 20.6µM*; TDP1 block: 8.4%; TDP1 cell CPT: 14.6µM*; IL1B secr inh: -26.6; TGFb SMAD3 inh: -19.9%; HepG2 viability: -12.0%

What do the screens show for `CCNC(=S)N=Nc1c(O)n(Cc2ccc(Cl)cc2)c2ccccc12`?
TDP1 cell noCPT: inconclusive; TDP1 block: 10.3%; TDP1 cell CPT: 16.4µM*; IL1B secr inh: -5.0; TGFb SMAD3 inh: 22.5%; HepG2 viability: 11.0%

Results for Cc1ccc(CN2CCC(CNc3ncnc4onc(-c5ccc(Cl)cc5)c34)CC2)cc1 ?
TDP1 cell noCPT: 16.4µM*; TDP1 block: -5.3%; TDP1 cell CPT: 18.4µM*; TGFb SMAD3 inh: -24.2%; HepG2 viability: -28.5%

Results for Cc1cc(C)cc(Cn2cc(CN3CC(N4CCN(C)CC4)CS3(=O)=O)nn2)c1 (stereo not drawn) ?
TDP1 cell noCPT: -16.4%; TDP1 cell CPT: 9.1%; IL1B secr inh: -5.9

How did COc1cc(CCC(=O)Nc2cccc(S(=O)(=O)N(C)C)c2)cc(OC)c1OC do in these assays?
TDP1 cell noCPT: 25.9µM*; TDP1 block: 5.9%; TDP1 cell CPT: inconclusive; IL1B secr inh: 8.0; TGFb SMAD3 inh: -5.6%; HepG2 viability: -9.4%

How did COc1ccc(NCC(=O)N/N=C/c2cc([N+](=O)[O-])ccc2N2CCCC2)cc1 do in these assays?
TDP1 cell noCPT: inconclusive; TDP1 block: 8.1%; TDP1 cell CPT: 20.6µM*; IL1B secr inh: inconclusive; TGFb SMAD3 inh: 15.8%; HepG2 viability: 2.9%

Results for CC(C)(C)OC(=O)N1CCC(c2c(C(=O)NCc3cccs3)cnn2-c2ccc(F)cc2F)CC1 ?
TDP1 cell noCPT: inconclusive; TDP1 block: 3.2%; TDP1 cell CPT: inconclusive; TGFb SMAD3 inh: -14.6%; HepG2 viability: -30.6%

What do the screens show for `CC(=O)Nc1ccc(NC(=O)Cn2cnc3c(cnn3C(C)(C)C)c2=O)cc1`?
TDP1 cell noCPT: -11.2%; TDP1 block: 7.8%; TDP1 cell CPT: -11.5%; IL1B secr inh: -21.3; TGFb SMAD3 inh: 0.0%; HepG2 viability: 3.5%

What do the screens show for `CCCCCCCCN1C(=O)[C@H](CC(=O)NCCCCc2ccccc2)C[C@@]2(C(=O)OC)CCCCC=C12`?
TDP1 cell noCPT: inconclusive; TDP1 cell CPT: inconclusive; IL1B secr inh: -14.7

What do the screens show for `CN(CC(=O)Nc1cccc(F)c1)C(=O)CCc1nc2ccccc2c(=O)[nH]1`?
TDP1 cell noCPT: 0.7%; TDP1 block: 5.6%[0.505 µM]; TDP1 cell CPT: inconclusive; IL1B secr inh: 11.5; TGFb SMAD3 inh: -1.7%; HepG2 viability: 6.9%

Results for O=C(O)CCn1c2c(c3ccccc31)C[C@H](NS(=O)(=O)c1ccc(F)cc1)CC2 ?
TDP1 cell noCPT: -6.8%; TDP1 cell CPT: -1.2%

Results for C/C=C/c1ccc(Oc2nnnn2-c2ccc(C(N)=O)cc2)c(OC)c1 ?
TDP1 cell noCPT: 20.6µM*; TDP1 block: 4.1%; TDP1 cell CPT: 14.6µM*; IL1B secr inh: 8.9; TGFb SMAD3 inh: inconclusive; HepG2 viability: -28.4%

Results for Cn1c(NC(=O)c2ccccc2)c(-c2cccs2)c(=O)c2ccccc21 ?
TDP1 cell noCPT: 16.4µM*; TDP1 block: 2.3%; TDP1 cell CPT: 14.6µM*; IL1B secr inh: -25.8; TGFb SMAD3 inh: 1.6%; HepG2 viability: 0.4%

How did Oc1ccc(C2=NN(c3ccccc3)C(c3ccc(F)cc3)C2)cc1 (stereo not drawn) do in these assays?
TDP1 cell noCPT: inconclusive; TDP1 cell CPT: inconclusive; IL1B secr inh: -97.8*; TGFb SMAD3 inh: -11.3%; HepG2 viability: -111.3%

How did CN(c1ccc(Cl)cc1)c1cc2c(c3c1ccn3C)C1CCC2C1 (stereo not drawn) do in these assays?
TDP1 cell noCPT: -19.2%; TDP1 cell CPT: 1.4%; IL1B secr inh: -2.0; TGFb SMAD3 inh: -8.6%; HepG2 viability: -17.5%

How did CC1CCN(S(=O)(=O)c2ccc3c(c2)N(CC(=O)NCCCN2CCCC(C)C2)C(=O)CS3)CC1 (stereo not drawn) do in these assays?
TDP1 cell noCPT: 14.6µM*!; TDP1 block: 2.2%; TDP1 cell CPT: 14.6µM*!; IL1B secr inh: -21.1; TGFb SMAD3 inh: inconclusive; HepG2 viability: -10.1%

What do the screens show for `Cc1cccc(NC(=O)c2sc3ncnc(N(C)C4CCCCC4)c3c2C)c1C`?
TDP1 cell noCPT: inconclusive; TDP1 block: 0.5%; TDP1 cell CPT: inconclusive; TGFb SMAD3 inh: 28.3%; HepG2 viability: 6.1%

Results for CCc1ccccc1NC(=O)N1CCN(c2nnc(C)c3c(C)n(-c4ccccc4)nc23)CC1 ?
TDP1 cell noCPT: 20.6µM*; TDP1 block: -3.2%; TDP1 cell CPT: inconclusive; TGFb SMAD3 inh: -7.9%; HepG2 viability: -0.3%
